Drawing on ChEMBL document CHEMBL2218924, “A broad activity screen in support of a chemogenomic map for kinase signalling research and drug discovery” (Biochem J, 2013), this text covers residual activity for 36 compounds.

Molecules are shown by their SMILES.

The target in the assay is MAP kinase-activated protein kinase 3 (Homo sapiens) (UniProt Q16644). The settings on record: at 1 µM.
Chain of MAP kinase-activated protein kinase 3 (Homo sapiens) (Q16644 whole entry, looked up): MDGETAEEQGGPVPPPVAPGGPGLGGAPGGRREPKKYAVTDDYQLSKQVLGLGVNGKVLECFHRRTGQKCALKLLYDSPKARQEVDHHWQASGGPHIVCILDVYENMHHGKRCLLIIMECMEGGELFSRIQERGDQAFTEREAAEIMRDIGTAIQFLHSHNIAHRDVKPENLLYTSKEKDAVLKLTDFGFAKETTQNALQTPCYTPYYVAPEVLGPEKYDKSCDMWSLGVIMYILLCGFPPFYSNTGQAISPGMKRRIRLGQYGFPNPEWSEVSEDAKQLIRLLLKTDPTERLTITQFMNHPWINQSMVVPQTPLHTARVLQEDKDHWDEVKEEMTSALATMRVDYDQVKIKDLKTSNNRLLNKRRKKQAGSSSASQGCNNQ
As for `O=C1NC(=O)/C(=C/c2ccc3c(c2)OC(F)(F)O3)S1`, the residual activity was found to be 95%.
Then `O=C1NC(=O)C(c2cn(CCCn3ccnc3)c3ccccc23)=C1Nc1ccccc1`, with 126%.
Then `O=C1NC(=O)c2cc(Nc3ccc(F)cc3)c(Nc3ccc(F)cc3)cc21`, with 90%.
Consider `Nc1ncnc2[nH]nc(Nc3ccc(F)cc3)c12`, for which the residual activity came to 107%.
The result for `O=C(O)c1ccc2c3c1cccc3c(=O)n1c3ccccc3nc21` reads 123%; that for `O=C1Cc2c([nH]c3ccc([N+](=O)[O-])cc23)-c2ccccc2N1`, 75%; that for `Ic1cccc(CSc2nnc(-c3ccncc3)o2)c1`, 111%.
Turning to `CC(=O)O/N=C1\C(=C2\C(=O)Nc3cc(Br)ccc32)Nc2ccccc21`, the residual activity came to 97%.
For `CCC(=O)Nc1ccc2ncnc(Nc3cccc(Br)c3)c2c1`, the residual activity came to 89%.
Then `Nc1ncnc2c1c(-c1ccc(Oc3ccccc3)cc1)cn2C1CCCC1`, with 114%.
Then `Cn1cc(/C=C2\C(=O)Nc3ccc(S(N)(=O)=O)cc32)c2ccccc21`, with 117%; and `O=C(CCCc1ccc(-c2ccccc2F)cc1)Nc1ccc(O)cc1`, with 100%.
Then `O=C1Nc2cc(Br)ccc2/C1=C1/Nc2ccccc2/C1=N\O`, with 98%; and `COc1cc2c(cc1OC)-c1n[nH]c(Nc3cccc(F)c3)c1C2`, with 99%.
For the compound `Oc1n[nH]c2nnc(-c3c(-c4ccccc4)nn4ccccc34)cc12`, the residual activity worked out at 98%.
The result for `Cc1nc2cc3nc(-c4cccs4)cnc3cc2n1C` reads 114%.
Then `CCN(CC)CCCCN1c2ccccc2Oc2ccc(Cl)cc21`, with 115%; and `COc1ccc(C(=O)Nc2sc3c(c2C(N)=O)CCCC3)cc1OC`, with 71%; and `CCOC(=O)c1c(C)[nH]c(/C=C2\C(=O)Nc3ccccc32)c1C`, with 98%.
Then `Nc1cccc(-c2cc3c(Oc4cccc(O)c4)ncnc3[nH]2)c1`, with 126%.
Turning to `CCCCc1c(-c2ccc(OC)cc2)[nH]c2nccnc12`, the residual activity amounted to 130%.
Then `COc1cc2ncnc(N3CCN(C(=O)Nc4ccc(Oc5ccccc5)cc4)CC3)c2cc1OC`, with 100%; and `O=c1c2ccccc2[nH]c(=S)n1CCN1CCC(=C(c2ccc(F)cc2)c2ccc(F)cc2)CC1`, with 89%; and `Nc1ccc2ncnc(NCCc3ccc(Oc4ccccc4)cc3)c2c1`, with 117%.
As to `CC(C)c1nn(-c2c(Cl)cccc2Cl)c2nc(Cc3ccc(OCCO)cc3)[nH]c(=O)c12`, the residual activity was determined as 101%.
Then `Cc1cc(C)c(/C=C2\C(=O)Nc3ccccc32)[nH]1`, with 140%; and `COc1cc2ncnc(Nc3ccc(O)c(Br)c3)c2cc1OC`, with 124%; and `CCOc1cc2ncnc(Nc3cccc(Br)c3)c2cc1OCC`, with 106%.
`CC(=O)c1ccc(N2CCOCC2)cc1O`: the residual activity was 131%.
The result for `O=C(Nc1cccc(Nc2nccc(Nc3cccc(C(F)(F)F)c3)n2)c1)C1CC1` reads 122%; that for `O=C1Nc2ccccc2/C1=C1/Nc2ccccc2/C1=N\OCCC(O)CO` (stereo unspecified), 106%.
On to `Cc1cc2ncc(-c3ccccc3)nc2cc1C`, for which the residual activity amounted to 135%.
Then `Oc1ccc(Nc2nc(-c3ccc(Cl)cc3)cs2)cc1`, with 139%.
Then `Cn1nc2c3c(cccc31)C(=O)c1ccccc1-2`, with 93%.
As to `NC(=O)Nc1sc(-c2ccc(F)cc2)cc1C(N)=O`, the residual activity worked out at 98%.
As for `CN[C@@H]1C[C@H]2O[C@@](C)([C@@H]1OC)n1c3ccccc3c3c4c(c5c6ccccc6n2c5c31)C(=O)NC4`, the residual activity was 101%.
